For 20 molecules, Percent Effect results are on record in ChEMBL document CHEMBL3988442, “University of Dundee, Small-Polar-MMV Screening Library” (2021).

The target of this assay is AMP-activated protein kinase, AMPK (Homo sapiens) (UniProt P54646+O43741+P54619+Q9UGJ0+Q9Y478+Q13131+Q9UGI9). The assay is described as follows: AMP-dependent Kinase enzyme assay. An in vitro enzyme assay that detects ADP turnover that is directly proportional to AMPK activity. This uses naive AMPK that is activated during the assay with MK-8722. The assay is classed as functional. Details: scale not given: direction of the effect not stated beside the values. Conditions: 30 µM.
As to `CN(CCc1ccccn1)c1cnn(C)c(=O)c1Br`, the Percent Effect is -11.5%. The figure for `COC(=O)N1CCCCC1C(=O)N1CCN(c2ncccc2C)CC1` (stereo not given) is -4.85%.

On to `Cc1noc(C(C)N2CCN(Cc3noc(C4CC4)n3)CC2)n1` (stereo not given), for which the Percent Effect stood at 3.22%. Consider `CC(NC(=O)N1CCCCCC1)c1ccc(S(N)(=O)=O)cc1` (stereo not given), for which the Percent Effect was determined as 5.75%. The figure for `Cc1cc(NC(=O)C2CCN(c3nnc(C)c(C)c3C#N)CC2)no1` is -48.4%; for `COc1ccc(-c2cc(C3CCCCCN3S(C)(=O)=O)on2)cc1` (stereo not given) it is 7.05%.

Regarding `CN(Cc1ccc(C#N)cc1)C(=O)c1ccn(C)c(=O)c1`, the Percent Effect came out at 5.01%. As for `COc1ccc(OCCNC(=O)CN(C)Cc2nnc(C)n2C)cc1`, the Percent Effect stood at 7.86%. Regarding `Nc1cc(C(=O)N2CCC(Oc3cccc(C(F)(F)F)c3)CC2)ccn1`, the Percent Effect was -4.01%. Take `CCN(CCNS(=O)(=O)C1CCOCC1)C(=O)OC(C)(C)C`: the Percent Effect is 1.64%. The value for `CCc1ccc2nc(C)cc(C(=O)N[C@@H]3CCCNC3)c2c1` was -2.76%; that for `CC1(C)OC(=O)N(CC(=O)N2CCC(c3ccccc3F)C2)C1=O` (stereo not given) was 12.7%; that for `CC1(c2nccs2)CCN(C(=O)CCN2CCOCC2)CC1` was 10.7%. The figure for `Cc1nccn1-c1ccc(C(=O)NCC(F)(F)F)nn1` is -3.73%. The figure for `Cc1nsc(C(=O)NCCc2cccs2)n1` is 1.77%; for `O=C(CCOc1ccc(Cl)cc1)NCCCn1cccn1` it is -3.71%.

As to `CN(CCCOc1ccccc1Cl)C(=O)CN1CCCCCC1=O`, the Percent Effect came out at 9.36%.

In the case of `Cc1cc(C(=O)N2CCN(c3ncc4c(n3)CCOC4)CC2)sc1C`, the Percent Effect came out at 16.3%.

Turning to `CC(=O)Nc1ccc(CNC(=O)CNCc2nnc(C)o2)cc1`, the Percent Effect is -8.94%.

In the case of `CN(Cc1csc(-c2ccccc2)n1)Cc1ncccc1C(=O)O`, the Percent Effect is 5.39%.
